# From PubChem
# In the library only some 3.3% were active in any assay of this set; here they are far more common.
# 14-3-3 Bad inh: inhibitors of 14-3-3 zeta/Bad binding, primary screen, biochemical, TR-FRET, bovine 14-3-3 zeta; 14-3-3 protein zeta/delta (Bos taurus), P63103; TR-FRET 14-3-3zeta/Dy647-pBad peptide displacement, 1 h; inhibition, % at 21.7 µM; 220,000 tested, 0.71% active; AID 781, 2007;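 active means inhibition above about 70%, limit read from the data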;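 further: 0% = full 14-3-3 plus peptide FRET controls and 100% = background without 14-3-3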
# Target sequence (P63103 whole entry, looked up): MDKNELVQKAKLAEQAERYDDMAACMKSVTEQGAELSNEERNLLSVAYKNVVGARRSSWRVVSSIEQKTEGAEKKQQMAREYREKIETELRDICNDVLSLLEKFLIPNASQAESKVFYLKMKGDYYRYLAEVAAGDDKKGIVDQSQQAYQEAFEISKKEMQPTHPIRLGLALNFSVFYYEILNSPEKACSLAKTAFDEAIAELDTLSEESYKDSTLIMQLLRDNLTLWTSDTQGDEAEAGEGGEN
# Mcl1-Noxa inh: Mcl-1/Noxa binding inhibitors, primary screen, biochemical, TR-FRET, 1536-well | Induced myeloid leukemia cell differentiation protein Mcl-1 (Homo sapiens), Q07820 | TR-FRET Mcl-1/Noxa peptide binding, 2 h | inhibition, % at 21.7 µM | 220,000 tested, 1.5% active;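 active means compounds that cut the protein-peptide binding signal by more than 50% relative to plate controls in a single-dose test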;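 further: His-tagged Mcl-1 with rhodamine Noxa BH3 peptide and terbium anti-His antibody; 0% = Mcl-1 plus Noxa peptide wells and 100% = peptide-only wells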
# Target sequence (Q07820 whole entry, looked up): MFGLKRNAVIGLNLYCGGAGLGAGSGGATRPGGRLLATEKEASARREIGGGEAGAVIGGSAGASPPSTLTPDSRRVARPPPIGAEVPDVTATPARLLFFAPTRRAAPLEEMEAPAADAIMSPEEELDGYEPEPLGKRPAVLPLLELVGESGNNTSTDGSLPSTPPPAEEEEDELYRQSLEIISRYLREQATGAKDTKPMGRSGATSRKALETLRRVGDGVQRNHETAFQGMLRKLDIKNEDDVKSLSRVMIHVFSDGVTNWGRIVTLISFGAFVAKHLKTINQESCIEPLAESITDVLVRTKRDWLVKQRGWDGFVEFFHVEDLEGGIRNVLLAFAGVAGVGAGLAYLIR
# Mcl1 Bid PPI: Mcl-1/Bid binding inhibitors, primary screen, biochemical, TR-FRET, 1536-well | Induced myeloid leukemia cell differentiation protein Mcl-1 (Homo sapiens), Q07820 | TR-FRET Mcl-1/Bid-Dy647 peptide binding | inhibition, % at 21.7 µM | 220,000 tested, 0.97% active;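 active means compounds that cut the binding signal by more than half at the single screening dose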;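 further: His-tagged Mcl-1 with europium anti-His antibody binding Bid BH3 peptide; 0% = Mcl-1 plus peptide wells and 100% = peptide-only wells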
# NCF1 inh: p47phox/p22phox peptide binding inhibitors, primary screen, biochemical, uHTS, NADPH oxidase regulatory subunit. fluorescence polarization, 2 h. 220,000 tested, 0.53% active. inhibition, % at 24.7 µM. AID 1274, 2008;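 further: 0% = p47phox with labelled peptide and 100% = labelled peptide alone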
# eIF4E 4G PPI: eIF4E–eIF4G protein interaction inhibitors, primary screen, biochemical, uHTS, TR-FRET, eIF4GI fragment; 220,000 tested, 0.37% active; TR-FRET eIF4E-eIF4GI(517-606) binding, 2 h; AID 782, 2007; inhibition, % at 21.7 µM;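 further: 0% = full FRET control wells and 100% = background wells lacking eIF4GI fragment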
# Bim-Mcl-1: inhibitors of Bim peptide binding to Mcl-1, primary screen, biochemical, bead-based flow cytometry, multiplex; Induced myeloid leukemia cell differentiation protein Mcl-1 (Homo sapiens), Q07820; Bim peptide-Mcl-1 binding; inhibition, % at 10 µM; 190,000 tested, 0.1% active; in the data active means inhibition above about 40%;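 further: 0% = no compound tracer wells and 100% = peptide blocker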
# The depositor's hits bear a star; . = not tested or not shown; [ ] = another dose, or the depositor's remark.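 How the source made its calls, unless noted: active means inhibition above about 30% (limit read from the data); inactive means the rest.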
SMILES,14-3-3 Bad inh,Mcl1-Noxa inh,Mcl1 Bid PPI,NCF1 inh,eIF4E 4G PPI,Bim-Mcl-1
CC(C)CN(CC(C)C)C(=O)Nc1cccc([N+](=O)[O-])c1,-12,-3,-12,-10,1,1
Cc1[nH]c2c([N+](=O)[O-])cccc2c1C,-3,-9,-24,-1,5,.
O=C(NC1=C(Nc2ccc(Cl)cc2)C(=O)c2ccccc2C1=O)c1ccccc1,9,61*,-18,12,13,-23
COc1ccc(N=C2S/C(=C\c3ccc(OCC(=O)O)cc3)C(=O)N2CCc2c[nH]c3ccccc23)cc1,69,70*,49,-6,20,-10
CN1CCN(c2ccc(Cl)cc2NC(=O)CCN2C(=O)c3ccccc3C2=O)CC1,34,31,2,-5,6,0
COc1ccc(/C=N/NC(=O)CN2CCSCC2)c(OC)c1,16,60*,-7,3,1,3
CC(C)n1c(=S)[nH]c2scc(-c3cccs3)c2c1=O,1,73*,-17,2,42*,.
COc1ccc(NC(=O)c2cncc(Br)c2)cc1S(N)(=O)=O,-16,-14,-10,4,0,-2
COC(=O)c1ccc(CSc2nnc(NCc3ccccc3)s2)o1,-10,3,-8,1,-10,-3
CC(=O)c1ccc(N2CCN(c3ccc(C(N)=O)cc3[N+](=O)[O-])CC2)cc1,-1,14,-21,-12,-1,-1
Cc1cc(C(=O)O)ccc1-n1c(C)ccc1C,0,78*,57*,-25,7,2
O=C(CNC(=O)c1ccco1)NCC(=O)OCc1ccccc1Br,-13,-14,-12,0,6,43*
c1ccc(Cc2nnc(-c3ccccc3)o2)cc1,3,-18,-23,-1,-2,0
COC(=O)c1sc(-c2ccc(Cl)cc2)cc1NC(=O)COCC(=O)O,9,3,13,-5,5,.
O=c1[nH]c(=S)[nH]c(O)c1N=Nc1ccc(-c2ccccc2)cc1[N+](=O)[O-],-6,92*,-41,70*,2,-1
Cc1cc(C)c2cc3c(N)c(C(=O)N4CCOCC4)sc3nc2c1,-9,20,11,.,6,-2
CCOC(=O)NC(=S)Nc1c(C)n(C)n(-c2ccccc2)c1=O,-9,3,-40,-6,2,2
O=C1C(=O)N(CC2CCCO2)C(c2ccco2)/C1=C(/O)c1ccc(F)cc1 (centres undefined),4,8,-34,-7,-1,-2
CC(C)Cc1cc(CN2CCCC(CO)(Cc3cccc(Cl)c3)C2)[nH]n1 (centres undefined),-4,17,-21,-9,1,-5
CC(=O)C1=C(O)C(=O)N(Cc2cccnc2)C1c1ccccc1Cl (centres undefined),38,0,-13,-8,-3,-1
COCCCn1c(=S)[nH]c2c(sc3ccccc32)c1=O,-8,46,-74,-8,1,1
O=C(CS(=O)CC(=O)N(c1ccccc1)C(C(=O)NC1CCCCC1)c1ccco1)Nc1ccc(F)cc1 (centres undefined),-16,13,-32,5,17,1
C#CCNC(=O)C1=C[C@H](c2coc3ccccc3c2=O)[C@@H](CCCO)[C@H](OCC)O1,1,10,-5,0,3,-4
COc1cccc(/C=C2/SC(=O)N(C)C2=O)c1OCc1ccc(C(=O)O)cc1,-7,3,-19,3,1,67*
NC(=O)CC(NC(=O)c1ccccc1)c1ccc(NCCc2cccc(F)c2)c([N+](=O)[O-])c1 (centres undefined),3,-3,-40,-5,96*,.
SMILES,14-3-3 Bad inh,Mcl1-Noxa inh,Mcl1 Bid PPI,NCF1 inh,eIF4E 4G PPI,Bim-Mcl-1
COC(=O)c1ccc2nc(Nc3nc4ccc(F)cc4s3)sc2c1,77*,95*,81*,-89,6,-6
O=C(O)c1csc(-c2ccc(Cl)cc2)n1,-4,18,3,65*,0,0
O=C(Nc1nc2ccccc2s1)c1ccccc1,-12,14,-18,-7,-2,0
Cc1ncn(-c2ccc(C(=O)Oc3ccccc3)cn2)n1,-3,4,-9,8,1,2
CCN1CCCc2cc(CN(CCN3CCOCC3)C(=S)Nc3ccc(OC)c(OC)c3)ccc21,3,25,-66,-11,-2,-1
CNc1nn(-c2cccc(Cl)c2)nc1N,-5,-66,96*,-61,3,-6
CCn1c(SCC(=O)NCc2ccco2)nc2ccccc2c1=O,0,17,-48,-9,-4,1
CCOc1ccc2nc(NC(=O)/C=C/c3ccc4c(c3)OCO4)sc2c1,40,56*,60*,-26,16,0
O=C(Oc1ccccc1)c1cccc2cccnc12,14,-25,-27,99*,5,-1
O=C(/C(Cl)=C/Nc1ccc(Br)cn1)C(F)(F)F,-11,-9,-20,-5,4,1
CCn1cc(C2C(C(=O)Nc3cc(C)ccn3)=C(C)NC3=C2C(=O)CC(C)(C)C3)c(C)n1 (centres undefined),1,9,-70,-7,23,-8
COCCCNC(=O)/C=C1\Sc2ccccc2N(Cc2ccccc2F)C1=O,22,7,-15,3,3,1
O=[N+]([O-])/C(C(Cl)=C(Cl)Cl)=C(\Nc1ccc(F)cc1)n1cncn1,50,20,73*,-9,-7,3
Cc1ccc2nc(/C(C#N)=C\c3ccc([N+](=O)[O-])o3)[nH]c2c1,5,66*,52*,-24,-6,0
COc1ccc2cc3cc(C(=O)Nc4cc(OC)c(OC)c(OC)c4)oc3nc2c1,.,9,-30,-4,.,-3
CN(C)c1ccnc(-n2cccc2/C=N/OCc2cccc(F)c2)c1C#N,80*,-18,-18,-5,2,1
